Assay results from publication PMC4336329 (PLoS ONE, 2015).
About 14,000 (4.5%) of roughly 310,000 compounds showed an effect of 50% or more. The effect is printed as a negative number. Many of the other results were omitted from the sample, so strong results are more common in it than they were.

target: human ether-à-go-go-related gene (hERG) potassium channel (human, UniProt Q12809); assay: primary screen, population patch clamp on CHO cells stably expressing hERG; higher = less effect of the substance
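Note: peak tail current of the secondary pulse compared with the same well before compound.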

human ether-à-go-go-related gene (hERG) potassium channel, sequence (Q12809 whole entry, looked up): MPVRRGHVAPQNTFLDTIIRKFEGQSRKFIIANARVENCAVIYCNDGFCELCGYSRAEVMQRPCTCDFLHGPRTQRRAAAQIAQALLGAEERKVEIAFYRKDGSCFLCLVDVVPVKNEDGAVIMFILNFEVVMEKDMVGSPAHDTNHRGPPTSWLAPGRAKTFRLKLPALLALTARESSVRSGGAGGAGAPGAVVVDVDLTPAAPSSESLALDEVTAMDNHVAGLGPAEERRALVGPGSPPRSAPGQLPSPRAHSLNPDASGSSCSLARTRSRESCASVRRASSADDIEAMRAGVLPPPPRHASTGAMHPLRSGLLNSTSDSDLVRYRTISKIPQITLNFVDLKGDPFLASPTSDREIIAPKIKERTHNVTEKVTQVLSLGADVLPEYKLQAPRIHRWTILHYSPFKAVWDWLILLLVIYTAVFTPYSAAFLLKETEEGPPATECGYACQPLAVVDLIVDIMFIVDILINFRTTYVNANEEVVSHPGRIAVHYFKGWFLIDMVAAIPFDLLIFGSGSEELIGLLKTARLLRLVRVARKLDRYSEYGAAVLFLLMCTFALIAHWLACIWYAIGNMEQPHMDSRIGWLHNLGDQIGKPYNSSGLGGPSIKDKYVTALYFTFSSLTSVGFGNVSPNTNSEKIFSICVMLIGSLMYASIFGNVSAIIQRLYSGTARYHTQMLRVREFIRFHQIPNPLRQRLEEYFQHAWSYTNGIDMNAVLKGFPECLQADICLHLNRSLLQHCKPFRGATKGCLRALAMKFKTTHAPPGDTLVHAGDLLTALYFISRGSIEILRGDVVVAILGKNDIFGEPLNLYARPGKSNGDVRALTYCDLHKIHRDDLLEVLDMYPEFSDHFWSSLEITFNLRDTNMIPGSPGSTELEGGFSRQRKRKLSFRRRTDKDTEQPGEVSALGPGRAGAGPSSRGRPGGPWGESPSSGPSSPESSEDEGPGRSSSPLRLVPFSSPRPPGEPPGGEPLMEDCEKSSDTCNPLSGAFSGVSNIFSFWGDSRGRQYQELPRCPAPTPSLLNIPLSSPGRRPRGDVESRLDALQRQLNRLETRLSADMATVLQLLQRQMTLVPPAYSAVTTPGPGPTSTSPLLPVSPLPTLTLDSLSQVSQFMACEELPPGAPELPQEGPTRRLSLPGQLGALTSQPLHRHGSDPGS

Structure (SMILES) | hERG current change (%, negative = inhibition) at 10uM [%]
O=C(COc1ccc(/C=C\[N+](=O)[O-])cc1)N1CCOCC1 | -17.7
Nc1nonc1-n1nnc(C(=O)N/N=C/c2cccc(O)c2)c1CN1CCCC1 | 7.84
O=C(Nc1cccc(S(=O)(=O)N2CCOCC2)c1)c1ccccc1[N+](=O)[O-] | 0.195
CC(=O)c1cccc(OCC(=O)N(C)CC(=O)Nc2ccc(F)cc2)c1 | -8.68
CC(C)CNC(=O)/C(C#N)=C1\N=C(NC(=O)c2ccco2)c2ccccc21 | -60.4
COc1ccccc1CNC(=O)C1CCN(c2nc3ccccc3o2)CC1 | -9.09
C#Cc1ccc(CN2CCN(CCCc3ccccc3)C(CCO)C2)cc1 (centres unmarked) | -69.8
CC1CCCC(C)N1CCCNC(=O)Cn1cc2c(n1)CCCC2 (centres unmarked) | -3.99
O=C(CCSc1ccc(Cl)cc1)N1CCN(c2ncccn2)CC1 | -60.6
Cc1ccc(S(=O)(=O)N2CCCC2)cc1C(=O)NCc1ccccc1CN1CCCC1 | -52.3
COc1ccccc1CN1CCC(CNS(=O)(=O)c2cc(-c3cc(C)no3)ccc2OC)CC1 | -58.2
COC(=O)c1ccc(Oc2nc(NC(C)(C)C)nc(N3CCOCC3)n2)cc1 | -16.1
CCN1CCN(CC(=O)Nc2nc3ccc(C)cc3s2)CC1 | -34.5
Cc1cccc(OS(=O)(=O)NC(=O)OCC2CCCN3CCCCC23)c1 (centres unmarked) | 15.1
CCC(C(=O)NC(C)(C)C)N(Cc1ccco1)C(=O)CNS(=O)(=O)c1ccc(OC)cc1 (centres unmarked) | 7.49
COCCN(Cc1cc2cc3c(cc2nc1Cl)OCO3)C(=O)c1cccc(C)c1 | -64.3
CN(C)c1ccc(/C=C/c2cc[n+](C)cc2)cc1.[I-] | 2.73
CC(C)(C)OC(=O)CC[C@@H](C(=O)NCCCCCCCCCCC(=O)N1CCN(C(=O)OC(C)(C)C)CC1)n1cc(CCCCCNC(=O)OC(C)(C)C)nn1 | 4.12
O=C(c1ccc(NC2=NC3CS(=O)(=O)CC3S2)cc1)N1CCN(c2ccc(F)cc2)CC1 (centres unmarked) | 6.4
COC(=O)c1cc(C(=O)N2CCN(c3ccccc3OC)CC2)cc([N+](=O)[O-])c1 | -34.7

Structure (SMILES) | hERG current change (%, negative = inhibition) at 10uM [%]
COc1cccc(NC(=O)CSc2nc3ccccc3c(=O)n2CCCC(=O)NCC2CCCO2)c1 (centres unmarked) | -70.3
Cc1ccc2c(CC(=O)Nc3ccc(N4CCN(C)CC4)cc3C)coc2c1 | -72.8
CC(=O)NCCc1nc2cc(NS(=O)(=O)c3ccc(Cl)cc3)ccc2n1C | 10.4
CCN(CC)S(=O)(=O)c1ccc(N2CCOCC2)c(NC(=O)Cc2ccccc2)c1 | -36.2
O=C(CSc1ccc2nnc(-c3ccccn3)n2n1)Nc1ccc(F)cc1F | -30.4
CCOC(=O)C1=C(CN2CCN(C(=O)c3ccco3)CC2)NC(=O)NC1c1ccccc1 (centres unmarked) | -43.7
Cn1c(=O)c2c(nc(-n3ccnc3)n2Cc2ccc([N+](=O)[O-])cc2)n(C)c1=O | -43.7
COc1ccccc1N1CCN(C2CCCN(Cc3cc(F)cc(F)c3)C2)CC1 (centres unmarked) | -6.62
Cn1c(=O)c2c([nH]c(=S)n2Cc2ccc(Cl)cc2)n(C)c1=O | 17
O=C(c1nc2ccc(Cl)cn2c1CN1CCCC1)N1CCc2ccccc2C1 | -10.6
O=C(NCCc1nc2ccccc2[nH]1)c1ccc(Cl)c([N+](=O)[O-])c1 | -56.2
CS/C(=N\S(=O)(=O)c1ccccc1)c1ccccc1 | 0.781
Cc1cc(Cl)c(S(=O)(=O)NC2CCCC2)cc1OCC(=O)NC1CCCCC1 | -7.18
O=C(CS(=O)(=O)Cc1ccccc1)Nc1ccccc1Cl | 1.09
O=C(Nc1cccc(OCC(=O)N2CCOCC2)c1)c1cccc([N+](=O)[O-])c1 | 25.9
O=C(NCCN1CCCC1)c1ccc(CS(=O)(=O)c2c(Cl)cccc2Cl)o1 | -45.5
CC1(C)N=C(N)NC(Nc2ccccc2)=N1 | 2.96
C=CCn1c(O)c(C(CC)=NCc2cc(OC)cc(OC)c2)c(=O)[nH]c1=O | -59
C=CCOc1ccccc1CN1CCN(CCc2ccccc2)C(CCO)C1 (centres unmarked) | -59.4
Cc1ccc(NC(=O)C(Cc2ccccc2)n2cccc2)cc1 (centres unmarked) | 3.37

Structure (SMILES) | hERG current change (%, negative = inhibition) at 10uM [%]
Cc1cc(C(=O)CSc2nc3ccccc3[nH]2)c(C)n1CC1CCCO1 (centres unmarked) | -12.5
C/C(=N\NC(=S)Nc1ccc(F)cc1)C1CC1 | -26.7
Cc1ccc(C(=O)NCc2ccccn2)o1 | 4.94
CCCC1(c2ccccc2)NC(=O)N(CC(=O)c2[nH]c(C)c(C(=O)OCC)c2C)C1=O (centres unmarked) | 12.5
Cc1ccc(NC(=S)N(Cc2ccccc2)C(C)C)cc1 | 12
O=C(Nc1ccc(S(=O)(=O)Nc2ccccn2)cc1)c1ccc(Cl)cc1Cl | 2.92
COc1ccc(C)cc1NC(=O)COCC(=O)O | -8.48
CC1(C)Cc2c(cnn2-c2ccc(F)cc2)C(NC(=O)C2=NNC(=O)CC2)C1 (centres unmarked) | -68.4
O=C(c1ccco1)N1CCN(c2ncnc3c(-c4ccccc4)nsc23)CC1 | -14.2
Cc1ccc(C2(C)NC(=O)N(CC(=O)NC(C)c3ccccc3)C2=O)cc1 (centres unmarked) | 11.7
CCOc1ccc(NC(=O)NCCCN2CCCC2)cc1 | -1.89
CC(C)=CCN1CCN(C/C(Cl)=C/c2ccccc2)CC1CCO (centres unmarked) | -26.9
COc1ccc(CN2CN(c3ccc(Cl)cc3)C(=O)N(n3cnnc3)C2)cc1 | -38.6
CC(Oc1ccccc1)C(=O)Nc1cccc([N+](=O)[O-])c1 (centres unmarked) | -22
O=C(Nc1ccccc1)c1cc(S(=O)(=O)N2CCCCC2)ccc1N1CCOCC1 | 1.08
Cc1ccc(Cn2c(C3CCCN3c3nc(C)cs3)nc3cc(C(F)(F)F)ccc32)cc1 (centres unmarked) | 0.159
Cc1ccc(C(=O)N2CCCC(CCC(=O)N3CCN(c4ccccn4)CC3)C2)cc1C (centres unmarked) | -34.9
COc1ccc(C2C(C(=O)OCC(=O)N3CCCCC3)CCC(=O)N2c2ccc(OC)cc2)cc1 (centres unmarked) | -13.3
CCOC(=O)C1=C(C)Nc2ccccc2N/C1=N\S(=O)(=O)c1ccc(Cl)cc1 | -7.32
